In PubChem BioAssay (NCATS):
Inconclusive results are not listed. Activity calls are given as the source filed them. Unless noted, no rule for the calls is given here. Residues, ends and D or L forms follow the SMILES beside them. *: point of attachment. Cbz = O=C(OCc1ccccc1)*

Columns and labels:
[1] = qHTS profiling of the MIPE4 collection as inhibitors of Plasmodium falciparum (DD2) proliferation (AID 743345); conditions: P. falciparum Dd2 in erythrocytes, SYBR Green DNA, 72 h; at 28.5 µM (top of the series) unless noted
Method in brief: (§1)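 Erythrocytes infected with P. falciparum (0.3% parasitemia, 2.5% hematocrit) incubated with compounds 72 h at 37 C, 5% CO2. Lysis with saponin/Triton buffer containing SYBR Green I, overnight at room temperature in the dark; DNA fluorescence (485/535 nm) normalised to 0.29 uM artemisinin and DMSO.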

[2] = High-throughput drug toxicity screening in the BPDCN cell line Gen2.2 (AID 1224824); conditions: Gen2.2 BPDCN cells; at 45.8 µM (top of the series) unless noted;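 also: cells exposed to compounds for 48 h before reading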
Method in brief: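 Seed 500 exponentially growing Gen2.2 cells/well; add compounds by pin tool; incubate 48 h, 37 °C, 5% CO2; add CellTiter-Glo, 15 min RT; read luminescence. % activity vs DMSO (100%) and bortezomib (0%).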

[3] = High-throughput drug toxicity screening in the BPDCN cell line Cal-1 (AID 1224825); conditions: Cal-1 BPDCN cell viability, qHTS; at 45.8 µM (top of the series) unless noted
Method in brief: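 500 Cal-1 cells/well, RPMI + glutamine + 10% FBS (phenol red-free); cpd added by pin tool; 48 h, 37C, 5% CO2; CTG 15 min RT, lumi read. Normalised: DMSO 100%, bortezomib 9.2 uM 0%.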

[4] = qHTS assay for measurement of the activity of small molecule inhibitors on Zika virus induced Caspase-3 activity in human iPSC derived neural progenitor cells (hNPCs) (AID 1224857; active = well fitted inhibition curve with a large enough effect; also: % of control where 0% means no effect; nearly all actives have a fitted effect of over 65% in size)
Method in brief: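 After overnight (16–20 h) culture at 350 cells/well, hNPCs get compound, then ZIKV 2 FFU/cell one hour later. Six hours on, Caspase-Glo 3/7 is added and luminescence measured.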

[5] = qHTS assay for measurement of the activity of small molecule inhibitors on Zika virus induced Caspase-3 activity in human astrocytoma cells (AID 1224859; active = well fitted inhibition curve with a large enough effect;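 also: plate controls were ZIKV-infected untreated cells for no effect and uninfected cells for full effect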)
Method in brief: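 Inhibition of Zika-induced caspase-3/7 activity: SNB-19 cells, 1 h compound pretreatment, ZIKV 2 FFU/cell for 6 h at 37 C, Caspase-Glo luminescence read-out.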

[6] = qHTS Screen of the MIPE 4.0 Collection Against Ewings Sarcoma (RDES) (AID 1259252; active = well fitted inhibition curve with a large enough effect; also: nearly all actives have a fitted effect of over 35% in size; also: potency is read from the fitted curve at half-maximal effect)
Method in brief: (§2)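 After a 4 h attachment period in RPMI/5% FBS, cells were pin-dosed with test compounds; DMSO served as negative and 9.2 uM bortezomib (final) as positive control. Luminescent CellTiter-Glo signal at 48 h defined viability.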

[7] = qHTS Screen of the MIPE 4.0 Collection Against Ewings Sarcoma (EW8) (AID 1259255; active = well fitted inhibition curve with a large enough effect; also: nearly all actives have a fitted effect of over 35% in size; also: potency is read from the fitted curve at half-maximal effect;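 as to viability: 100% = DMSO-treated cells and 0% = medium-only wells without cells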)
Method in brief: as §2

[8] = qHTS profiling of the MIPE4 collection as inhibitors of Plasmodium falciparum (3D7) proliferation (AID 743344);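 also: scaled between DMSO vehicle wells and 0.29 µM artemisinin as full inhibition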; conditions: P. falciparum 3D7 in erythrocytes, SYBR Green DNA fluorescence, 72 h; at 28.5 µM (top of the series) unless noted
Method in brief: as §1

[9] = qHTS profiling of the MIPE4 collection as inhibitors of Plasmodium falciparum (DD2) proliferation (Rep 2) (AID 743346); conditions: P. falciparum Dd2 in erythrocytes, SYBR Green DNA, 72 h; at 28.5 µM (top of the series) unless noted
Method in brief: as §1

[10] = qHTS profiling of the MIPE4 collection as inhibitors of Plasmodium falciparum (HB3) proliferation (AID 743347);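 also: plate controls were DMSO vehicle wells for no effect and artemisinin wells for full effect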; conditions: P. falciparum HB3 in erythrocytes, SYBR Green DNA, 72 h; at 28.5 µM (top of the series) unless noted
Method in brief: as §1

[11] = qHTS Screen of the MIPE 4.0 Collection Against Ewings Sarcoma (TC71) (AID 1259253; active = well fitted inhibition curve with a large enough effect; also: nearly all actives have a fitted effect of over 40% in size; also: potency is read from the fitted curve at half-maximal effect)
Method in brief: as §2

Structure (SMILES) | parasite growth remaining, % of DMSO control (lower = more inhibition) [1] | cell viability, % of control (lower = more cytotoxic) [2] | viability (% of control) [3] | Potency [4] | Potency [5] | Potency [6] | Potency [7] | parasite growth, % of DMSO control [8] | parasite growth, % of control (lower = inhibition) [9] | growth, % of control [10] | Potency [11]
C[C@@H]1C(=O)O[C@H]2CC34[C@H]5C[C@@H](C(C)(C)C)C36[C@H](OC(=O)[C@@H]6O)O[C@@]4(C(=O)O5)[C@]21O (some centres undefined) | 97.7% | 129% | 69% | inactive | inactive | inactive | inactive |  |  |  | 
CC(C=CC=C(C)C=CC1=C(C)CCCC1(C)C)=CC=CC=C(C)C=CC=C(C)C=CC1=C(C)CCCC1(C)C | 92.7% | 8% | 10% | inactive |  | 8330 nM (active) | 14800 nM (active) | 11.9% | 28.1% | 7.95% | 18700 nM (active)
N#CNC(=NCCCCCCOc1ccc(Cl)cc1)Nc1ccncc1 | 35.9% | 25.6% | 2.53% | inactive |  | inactive | 3 nM (active) | 12.1% |  | 3.38% | 1.3 nM (active)
O=C1NC(=O)C(=Cc2ccc3nccc(-c4ccncc4)c3c2)S1 | 7.95% | 3.73% | 4.43% | inactive |  | 187 nM (active) | 132 nM (active) | 6.28% | 7.98% | 3.52% | 166 nM (active)
CC(C)C[C@@H](C=O)NC(=O)[C@H](CC(C)C)NC(=O)[C@H](CC(C)C)NC(=O)OCc1ccccc1 (Cbz-Leu-Leu-Leu-aldehyde) | 6.51% | 5.4% | 4.19% | inactive |  | 469 nM (active) | 332 nM (active) | 4.63% | 8.46% | 6.33% | 590 nM (active)
O=C1NC(=O)[C@@H](c2cn3c4c(cccc24)CCC3)[C@H]1c1c[nH]c2ccccc12 | 94.8% | 4.68% | 14.9% | inactive | inactive | 296 nM (active) | 235 nM (active) |  |  | 60.4% | 
CC(C)(O)Cn1c(NC(=O)c2ccc(-c3cn[nH]c3)s2)nc2cc(CN3CCOCC3)ccc21 | 7.56% | 7.04% | 3.65% | inactive |  | 1660 nM (active) | 2960 nM (active) | 6.03% | 9.94% | 6.36% | 1660 nM (active)
Cc1cn([C@@H]2O[C@H](CO)[C@@H](O)[C@H]2F)c(=O)[nH]c1=O | 94.7% | 189% | 72.5% | inactive | inactive | inactive | inactive |  | 78.6% | 323% | 
CCN(C(=O)c1c(O)c2c(Cl)cccc2n(C)c1=O)c1ccccc1 | 108% | 112% | 20.2% | inactive |  | inactive | inactive | 94.2% | 78.3% |  | inactive
CCc1c(O)cc(O)c(C(=O)c2ccc(OCCN3CCOCC3)c(OC)c2)c1CC(=O)N(CCOC)CCOC | 12.7% | 4.9% | 16.5% | inactive |  | 662 nM (active) | 1050 nM (active) | 4.87% | 11.6% | 7.26% | 2350 nM (active)
CCc1ccc(C(=O)Nc2cc(CN3CCN(C)CC3)cc(C(F)(F)F)c2)cc1C#Cc1cnc2ccnn2c1 | 6.73% | 4.8% | 4.46% | inactive |  | 20900 nM (active) | 16600 nM (active) | 5.7% | 10.5% | 3.13% | 29600 nM (active)
OCc1ccccc1O[C@@H]1O[C@H](CO)[C@H](O)[C@H](O)[C@H]1O | 96.7% | 151% | 108% | inactive |  | inactive | inactive | 95.9% | 89.7% | 92.1% | inactive
CCNC(=O)c1cc2c(-c3cc(OCCN4CCCC4)c(Cl)cc3Cl)nc(N)nc2s1 | 9.23% | 13.8% | 13.8% | inactive |  | 1180 nM (active) | 1180 nM (active) | 10.8% | 25.1% | 5.43% | 1320 nM (active)
CC(=O)C1=C(O)C=C2Oc3c(C(C)=O)c(O)c(C)c(O)c3C2(C)C1=O (centres undefined) | 97.8% | 141% | 103% | inactive |  | inactive | inactive |  | 81% | 99% | inactive
C[C@]12CCC(=O)C=C1[C@@H]1CC1[C@H]1[C@H]3[C@@H]4C[C@H]4[C@@]4(CCC(=O)O4)[C@@]3(C)CC[C@H]12 (some centres undefined) | 82.7% | 75.3% | 92.9% | inactive |  | inactive | inactive | 65.8% | 41.4% | 71.4% | inactive
CC(=O)OCC(=O)[C@@]1(O)CC[C@H]2[C@@H]3CCC4=CC(=O)CC[C@]4(C)[C@@H]3C(=O)C[C@@]21C |  | 108% | 111% | inactive |  | inactive | inactive | 68.4% | 122% |  | inactive
C[C@H](CCC(=O)O)[C@H]1CCC2C3C[C@H](O)[C@@H]4C[C@H](O)CC[C@]4(C)C3CC[C@@]21C (some centres undefined) | 102% | 130% | 120% | inactive |  | inactive | inactive | 79.8% |  | 103% | inactive
CN[C@H]1[C@@H](O)[C@@H]2O[C@@H]3O[C@H](C)CC(=O)[C@]3(O)O[C@@H]2[C@@H](NC)[C@H]1O | 85.6% | 9.59% | 5.36% |  | inactive | 52.6 nM (active) | 1320 nM (active) | 6.52% |  | 6.56% | 1320 nM (active)
CCNC(=O)Nc1ccc(-c2nc3c(c(N4CCOC[C@H]4C)n2)CCN(C2COC2)C3)cc1 | 87.1% | 5.52% | 19.9% |  | inactive | 1050 nM (active) | 1050 nM (active) |  | 49% | 71.6% | 935 nM (active)
OCCN1C[C@H](O)[C@@H](O)[C@H](O)[C@@H]1CO | 131% | 122% | 103% |  |  | inactive | inactive |  | 85.5% |  | inactive
COC(=O)[C@@H]1CC2=CC(=O)CC[C@]2(C)[C@@]23O[C@@H]2C[C@@]2(C)[C@H](CC[C@@]24CCC(=O)O4)[C@@H]13 | 87.1% | 132% | 108% |  | inactive | inactive | inactive |  | 61.4% | 49.1% | inactive
COC1=C(OC)C(=O)C(CC=C(C)CCC=C(C)CCC=C(C)CCC=C(C)CCC=C(C)CCC=C(C)CCC=C(C)CCC=C(C)CCC=C(C)CCC=C(C)C)=C(C)C1=O |  | 125% | 111% |  | inactive | inactive | inactive |  | 131% | 97.8% | inactive
COc1ccc(C[C@@H](C)[C@@H](C)Cc2ccc(OC)c(OC)c2)cc1OC | 87.5% | 6.99% | 8.52% |  | inactive | 743 nM (active) | 1180 nM (active) | 62.3% | 60.3% |  | 1180 nM (active)
